# Experimental data from PubChem BioAssay.
# Values joined by “and” are separate entries in the source; they are usually repeats but may differ in a detail not shown here. Equal values may be shown once. Active and inactive are the calls of the source.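 The calls were made as follows: active = compounds whose cell count with miR-34 switched on is under 0.7 times the count with it off; inactive = the rest.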
# Assay: viability loss with induced miR-34 in A549 – imaging, A549 dox-inducible miR-34, nuclei and caspase counts, primary screen (AID 1347080); also: test concentration not given here
# Conditions: A549 miR-34 inducible, Hoechst nuclei count, 48 h; stronger effect = lower value; cell number ratio, induced over uninduced
row,SMILES,fold change
1,O=c1[nH]c(=O)n([C@H]2C[C@H](O)[C@@H](CO)O2)cc1F,1.03 (inactive)
2,CC1(C)O[C@@H]2C[C@H]3[C@@H]4C[C@H](F)C5=CC(=O)C=C[C@]5(C)[C@@]4(F)[C@@H](O)C[C@]3(C)[C@]2(C(=O)CO)O1,0.962 (inactive) and 0.858 (inactive)
3,C=C[C@@]1(C)CC(=O)[C@]2(O)[C@@]3(C)[C@@H](O)CCC(C)(C)[C@@H]3[C@H](O)[C@H](OC(C)=O)[C@@]2(C)O1,0.943 (inactive)
4,CC(C)NC[C@@H](O)COc1cccc2ccccc12,0.945 (inactive)
5,C#C[C@]1(O)CC[C@H]2[C@@H]3CCc4cc(OC)ccc4[C@H]3CC[C@@]21C,0.882 (inactive)
6,Cc1onc(-c2ccccc2)c1C(=O)N[C@@H]1C(=O)N2[C@@H]1SC(C)(C)[C@@H]2C(=O)O,0.877 (inactive)

# Same assay, conditions: A549 miR-34 inducible, Hoechst nuclei count, 48 h; measured here: relative caspase fold change +Dox/-Dox
row,SMILES,fold change
1,NC(=O)c1ncn([C@@H]2O[C@H](CO)[C@@H](O)[C@H]2O)c1O,1.07
2,CCN1CCN(C(=O)N[C@@H](C(=O)N[C@@H]2C(=O)N3C(C(=O)O)=C(CSc4nnnn4C)CS[C@H]23)c2ccc(O)cc2)C(=O)C1=O,1.41 and 1.35
3,CC(C)(C)NC(=O)[C@H]1CC[C@H]2[C@@H]3CC[C@H]4NC(=O)C=C[C@]4(C)[C@H]3CC[C@]12C,1.11 and 2.31
4,CC(=O)O[C@H]1C[C@@H]2CC[C@@H]3[C@H](CC[C@@]4(C)[C@H]3C[C@H]([N+]3(C)CCCCC3)[C@@H]4OC(C)=O)[C@@]2(C)C[C@@H]1N1CCCCC1,1.81
5,CNC[C@H](O)c1ccc(O)c(O)c1,1.01
6,Nc1ccc(S(N)(=O)=O)cc1,1.61 and 1.13 and 2.65
7,C[C@@](Cc1ccc(O)c(O)c1)(NN)C(=O)O,1.15 and 0.758 and 1.14
8,CO[C@@]12[C@H](COC(N)=O)C3=C(C(=O)C(C)=C(N)C3=O)N1C[C@@H]1N[C@@H]12,0.667 and 0.791
9,CC(=O)O[C@]1(C(C)=O)CC[C@H]2[C@@H]3C=C(Cl)C4=CC(=O)[C@@H]5C[C@@H]5[C@]4(C)[C@H]3CC[C@@]21C,1.52 and 2.1
10,CCC(=O)O[C@]1(C(=O)SCF)[C@H](C)C[C@H]2[C@@H]3C[C@H](F)C4=CC(=O)C=C[C@]4(C)[C@@]3(F)[C@@H](O)C[C@@]21C,0.631 and 0.861
11,O=c1[nH]c(=O)n([C@H]2C[C@H](O)[C@@H](CO)O2)cc1F,0.977
12,CC1(C)O[C@@H]2C[C@H]3[C@@H]4C[C@H](F)C5=CC(=O)C=C[C@]5(C)[C@@]4(F)[C@@H](O)C[C@]3(C)[C@]2(C(=O)CO)O1,2.42 and 1.12
13,C=C[C@@]1(C)CC(=O)[C@]2(O)[C@@]3(C)[C@@H](O)CCC(C)(C)[C@@H]3[C@H](O)[C@H](OC(C)=O)[C@@]2(C)O1,1.09
14,CC(C)NC[C@@H](O)COc1cccc2ccccc12,0.937
15,C#C[C@]1(O)CC[C@H]2[C@@H]3CCc4cc(OC)ccc4[C@H]3CC[C@@]21C,0.717
16,Cc1onc(-c2ccccc2)c1C(=O)N[C@@H]1C(=O)N2[C@@H]1SC(C)(C)[C@@H]2C(=O)O,6.72

# Same assay, conditions: A549 miR-34 inducible, Hoechst nuclei count, 48 h; measured here: total cells with miR-34 induction; stronger effect = lower value
row,SMILES,cell count
1,NC(=O)c1ncn([C@@H]2O[C@H](CO)[C@@H](O)[C@H]2O)c1O,10800
2,CCN1CCN(C(=O)N[C@@H](C(=O)N[C@@H]2C(=O)N3C(C(=O)O)=C(CSc4nnnn4C)CS[C@H]23)c2ccc(O)cc2)C(=O)C1=O,7800 and 9270
3,CC(C)(C)NC(=O)[C@H]1CC[C@H]2[C@@H]3CC[C@H]4NC(=O)C=C[C@]4(C)[C@H]3CC[C@]12C,8640 and 8130
4,CC(=O)O[C@H]1C[C@@H]2CC[C@@H]3[C@H](CC[C@@]4(C)[C@H]3C[C@H]([N+]3(C)CCCCC3)[C@@H]4OC(C)=O)[C@@]2(C)C[C@@H]1N1CCCCC1,8710
5,CNC[C@H](O)c1ccc(O)c(O)c1,10100
6,Nc1ccc(S(N)(=O)=O)cc1,8720 and 8600 and 12400
7,C[C@@](Cc1ccc(O)c(O)c1)(NN)C(=O)O,8030 and 8200 and 9200
8,CO[C@@]12[C@H](COC(N)=O)C3=C(C(=O)C(C)=C(N)C3=O)N1C[C@@H]1N[C@@H]12,1280 and 1220
9,CC(=O)O[C@]1(C(C)=O)CC[C@H]2[C@@H]3C=C(Cl)C4=CC(=O)[C@@H]5C[C@@H]5[C@]4(C)[C@H]3CC[C@@]21C,8890 and 7970
10,CCC(=O)O[C@]1(C(=O)SCF)[C@H](C)C[C@H]2[C@@H]3C[C@H](F)C4=CC(=O)C=C[C@]4(C)[C@@]3(F)[C@@H](O)C[C@@]21C,6550 and 5840
11,O=c1[nH]c(=O)n([C@H]2C[C@H](O)[C@@H](CO)O2)cc1F,4160
12,CC1(C)O[C@@H]2C[C@H]3[C@@H]4C[C@H](F)C5=CC(=O)C=C[C@]5(C)[C@@]4(F)[C@@H](O)C[C@]3(C)[C@]2(C(=O)CO)O1,7620 and 6920
13,C=C[C@@]1(C)CC(=O)[C@]2(O)[C@@]3(C)[C@@H](O)CCC(C)(C)[C@@H]3[C@H](O)[C@H](OC(C)=O)[C@@]2(C)O1,9780
14,CC(C)NC[C@@H](O)COc1cccc2ccccc12,8050
15,C#C[C@]1(O)CC[C@H]2[C@@H]3CCc4cc(OC)ccc4[C@H]3CC[C@@]21C,9180
16,Cc1onc(-c2ccccc2)c1C(=O)N[C@@H]1C(=O)N2[C@@H]1SC(C)(C)[C@@H]2C(=O)O,9940
